We go through 15 compounds from ChEMBL document CHEMBL1961873, “Compounds: GSK PKIS; Assays: Nanosyn kinase panel” (2012).

For this experiment, the target named is Tyrosine-protein kinase Fes/Fps (Homo sapiens) (UniProt P07332). The conditions noted are these: at 0.1 µM.
Tyrosine-protein kinase Fes/Fps (Homo sapiens), sequence (P07332 whole entry): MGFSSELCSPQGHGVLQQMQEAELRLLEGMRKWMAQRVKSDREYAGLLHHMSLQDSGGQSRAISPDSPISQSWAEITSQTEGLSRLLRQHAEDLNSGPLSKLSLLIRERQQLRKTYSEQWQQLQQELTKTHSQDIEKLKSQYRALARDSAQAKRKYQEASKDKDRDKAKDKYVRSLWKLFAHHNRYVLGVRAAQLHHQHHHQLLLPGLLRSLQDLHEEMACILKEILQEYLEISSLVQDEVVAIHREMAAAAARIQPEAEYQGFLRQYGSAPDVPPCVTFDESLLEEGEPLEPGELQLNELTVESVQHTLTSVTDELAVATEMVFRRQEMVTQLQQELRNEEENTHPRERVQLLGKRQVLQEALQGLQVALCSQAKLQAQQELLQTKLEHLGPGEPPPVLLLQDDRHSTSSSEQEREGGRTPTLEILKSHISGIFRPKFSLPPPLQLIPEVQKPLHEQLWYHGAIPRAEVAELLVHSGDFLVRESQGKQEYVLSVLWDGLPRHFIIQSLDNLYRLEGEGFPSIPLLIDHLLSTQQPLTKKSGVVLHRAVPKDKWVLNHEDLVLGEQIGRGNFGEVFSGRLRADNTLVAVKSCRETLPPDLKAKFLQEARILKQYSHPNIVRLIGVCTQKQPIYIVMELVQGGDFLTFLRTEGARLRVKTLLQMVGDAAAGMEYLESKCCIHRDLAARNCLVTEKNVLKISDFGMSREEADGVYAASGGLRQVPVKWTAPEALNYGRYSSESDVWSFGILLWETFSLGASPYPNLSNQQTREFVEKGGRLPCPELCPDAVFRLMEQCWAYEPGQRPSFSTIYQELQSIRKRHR
For `CS(=O)(=O)CCN(CC#N)Cc1ccc(-c2ccc3ncnc(Nc4ccc(OCc5cccc(F)c5)c(Cl)c4)c3c2)o1`, the inhibition turned out to be 0.82%. With `CC(=O)Nc1cccc(C#Cc2cncnc2Nc2ccc(OCc3cccc(F)c3)c(Cl)c2)n1` the figure was -0.62%. Regarding `COc1ccccc1Nc1ncc(-c2ccccc2)o1`, the inhibition is 4.25%.

In the case of `NS(=O)(=O)c1cccc(-c2ccc3c(NC(=O)C4CC4)n[nH]c3c2)c1`, the inhibition was -3.2%. As for `Cc1nnc(-c2ccc(C)c(-c3ccc(C(=O)Nc4cccc(C#N)c4)cc3)c2)o1`, the figure is 0.91%; as for `COc1ccc(-c2nn3ncccc3c2-c2ccnc(Nc3ccc(Cl)c(C(F)(F)F)c3)n2)cc1`, 0.66%; as for `O=C1NC(=O)C(c2ccc(Cl)cc2)=C1Nc1ccc(Cl)c(C(=O)O)c1`, -3.1%. As for `COC(=O)Nc1nc2cc(Oc3cccc(NC(=O)Nc4cc(C(F)(F)F)ccc4F)c3)ccc2[nH]1`, the figure is -0.51%.

For `O=C1NC(=O)C(c2cccc(Cl)c2)=C1Nc1ccc(O)c(Cl)c1`, the inhibition stood at 0.55%. As for `CCCN1CCC=C(c2ccc(Nc3nc(Nc4ccccc4C(N)=O)c4cc[nH]c4n3)c(C)c2)C1`, the figure is 16.5%; as for `Nc1nc(-c2ccc3c(c2)C(=Cc2cc(Br)c(O)c(Br)c2)C(=O)N3)cs1`, -2.93%. With `O=C1NC(=O)C(c2ccccc2Cl)=C1Nc1cccc(O)c1` the figure was 1.81%; with `CCc1cccc(NC(=O)Nc2ccc(Oc3ccc4nc(NC(=O)OC)[nH]c4c3)cc2)c1`, 0.9%. With `CC1=C(C(=O)Nc2ccc3[nH]ncc3c2)C(c2ccc3ccccc3c2)CC(=O)N1` (stereo not given) the figure was 1.76%. For the compound `CS(=O)(=O)Nc1ccc(N/C=C2\C(=O)Nc3ccccc32)cc1`, the inhibition is -2.08%.

A word on the inhibition: it is the drop in the measured response relative to a control, in per cent.
